From PubChem BioAssay (NCI) come the findings set out here.

Compounds without any hit were thinned out: in the full panel of roughly 83,000, 20% have a hit.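 Interpretation: 100, growth as untreated; towards 0, rising growth inhibition; 0, no net growth; 0 to -100, cell death. Compounds scoring below 10 were considered active.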 Unmarked numbers belong to inactive results. The source made the active and inactive calls.

What all share (assay): NCI-60 one-dose screen, 48 h (100 = growth as untreated, 0 = no growth, -100 = all killed)
One experiment relates to A549/ATCC NSCLC. The note with it: 10 µM.
In a further experiment the test system is K-562 leukemia. To be noted: 10 µM.
Another experiment concerns MDA-MB-231 breast. To be noted: 10 µM.
The subject of another experiment is SNB-75 CNS. The note with it: 10 µM.
The next experiment has as its system PC-3 prostate. The note with it: 10 µM.
Another experiment has as its system LOX IMVI melanoma. To be noted: 10 µM.
For another experiment, the system named is SK-MEL-28 melanoma. The note with it: 10 µM.
A further experiment deals with MOLT-4 leukemia. The note with it: 10 µM.
In the next experiment the test system is SR leukemia. The note with it: 10 µM.
A further experiment has as its system OVCAR-3 ovarian. The note with it: 10 µM.
A further experiment deals with HS 578T breast. The note with it: 10 µM.
In the next experiment the test system is SW-620 colon. The note with it: 10 µM.
The next experiment deals with MDA-MB-468 breast. The note with it: 10 µM unless noted.
Another experiment relates to UO-31 renal. The note with it: 10 µM.
Another experiment deals with HCC-2998 colon. To be noted: 10 µM.
The subject of a further experiment is KM12 colon. The note with it: 10 µM.
The test system of the next experiment is NCI-H23 lung. To be noted: 10 µM.
Another experiment deals with CAKI-1 renal. The note with it: 10 µM.
The subject of the next experiment is BT-549 breast. To be noted: 10 µM.
In the next experiment the test system is ACHN renal. The note with it: 10 µM.

In the case of `COc1cc(OC)c(S(=O)(=O)N(CCCl)CCCl)cc1C(=O)/C=C/c1ccc(C)cc1`, the growth was 79.2% in the experiment with A549/ATCC NSCLC; 70.9% with K-562 leukemia; 35% with MDA-MB-231 breast; 90.1% in the experiment on SNB-75 CNS; 67.6% in the experiment with PC-3 prostate; -24% (active) in the experiment on LOX IMVI melanoma. Moreover, the growth in the experiment on SK-MEL-28 melanoma is 102%; in the experiment with MOLT-4 leukemia it was 82.4%; with SR leukemia, 53.6%; in the experiment with OVCAR-3 ovarian, 112%; with HS 578T breast, 56.8%; in the experiment on SW-620 colon, 82.8%. Also, the growth in the experiment on MDA-MB-468 breast was 68.6%.
With `C#CC[Se]C(=O)c1ccc(C(=O)[Se]CC#C)s1`, the growth with K-562 leukemia is 89.6%; in the experiment with MDA-MB-231 breast, 95%; in the experiment on SNB-75 CNS, 109%; in the experiment with PC-3 prostate it was 44.9%; in the experiment on UO-31 renal, 47.8%; with MOLT-4 leukemia it was 101%. Also, the growth with SR leukemia was 26.8%; with OVCAR-3 ovarian it was 84.5%; in the experiment on HS 578T breast, 92.4%; with SW-620 colon, 98.2%; with HCC-2998 colon, 94.7%; with KM12 colon, 42.8%. The growth with MDA-MB-468 breast is 64.5%.
With `C#CCCCN(CCNc1ccnc2cc(Cl)ccc12)C(=O)CCC(=O)O[C@@H]1O[C@@H]2OC3(C)CC[C@H]4[C@H](C)CC[C@@H]([C@H]1C)[C@@]24OO3`, the growth in the experiment on NCI-H23 lung is 35.7%; with K-562 leukemia it was 13%; in the experiment on MDA-MB-231 breast, 64.2%; in the experiment on LOX IMVI melanoma, -40.9% (active); in the experiment with SK-MEL-28 melanoma it was 44.1%; in the experiment on UO-31 renal, 14.3%. In addition, the growth was 41.4% with CAKI-1 renal; -4.65% (active) in the experiment on MOLT-4 leukemia; -21.9% (active) in the experiment with SR leukemia; 44.1% in the experiment on HS 578T breast; 37.3% in the experiment on BT-549 breast; 33.2% in the experiment on SW-620 colon. The growth in the experiment with HCC-2998 colon is 20.7%; in the experiment on MDA-MB-468 breast, -3.36% (active).
For the molecule `CC[C@]12C=CCN3CC[C@@]4(c5ccc(OC)cc5N(C)[C@H]4[C@@](O)(C(=O)OC)[C@@H]1OC(=O)CCC[P+](c1ccc(C)cc1)(c1ccc(C)cc1)c1ccc(C)cc1)[C@@H]32`, the growth is -90.7% (active) in the experiment with NCI-H23 lung; -13.4% (active) with K-562 leukemia; -94.9% (active) in the experiment on MDA-MB-231 breast; -83.3% (active) with PC-3 prostate; -89.3% (active) in the experiment with LOX IMVI melanoma; -97.8% (active) with ACHN renal. Besides, the growth with CAKI-1 renal was -95.3% (active); with MOLT-4 leukemia, -45.1% (active); in the experiment with SR leukemia, 5.74% (active); in the experiment with HS 578T breast, -60.3% (active); in the experiment with SW-620 colon, -85.2% (active); with KM12 colon, -76.1% (active). Besides, in the experiment with MDA-MB-468 breast, the growth is -92.1% (active).
As for `CC1=C(CCC=O)C2=C(C)C3(CC3)[C@@](C)(O)C(=O)C2=C1`, the growth is -86% (active) with NCI-H23 lung; -99.2% (active) in the experiment with MDA-MB-231 breast; -99.7% (active) in the experiment with UO-31 renal; -100% (active) with ACHN renal; -100% (active) in the experiment with CAKI-1 renal; -8.94% (active) with HS 578T breast. The growth in the experiment on SW-620 colon was -74.9% (active); in the experiment on HCC-2998 colon, -91.6% (active).
Turning to `CC12CCC3(CCC(=O)NCCCNc4ccnc5cc(Cl)ccc45)[C@@](C)(OO[C@]3(C)O1)O2`, the growth was -43.6% (active) in the experiment on NCI-H23 lung; 14.4% in the experiment with K-562 leukemia; -23.4% (active) in the experiment on MDA-MB-231 breast; -50.1% (active) in the experiment on UO-31 renal; -10.1% (active) in the experiment with ACHN renal; -25% (active) with CAKI-1 renal. Besides, the growth in the experiment on MOLT-4 leukemia is 7.04% (active); in the experiment with SR leukemia, 2.39% (active); with OVCAR-3 ovarian, 30.8%; with HS 578T breast it was 11.4%; in the experiment on SW-620 colon it was 28.9%; with KM12 colon, 9.24% (active). In the experiment on MDA-MB-468 breast, the growth is -38.3% (active).
As for `COC(=O)C[C@](O)(CCC(C)C)C(=O)O[C@H]1C(OC)=C[C@@]23CCCN2CCc2cc4c(cc2[C@@H]13)OCO4`, the growth in the experiment with NCI-H23 lung was -54.3% (active); with A549/ATCC NSCLC, -20.5% (active); with K-562 leukemia, 4.01% (active); with MDA-MB-231 breast, -30.3% (active); with PC-3 prostate, -23.5% (active); in the experiment with SK-MEL-28 melanoma, -32.9% (active). Besides, the growth is -23.3% (active) in the experiment with ACHN renal; -5.07% (active) with MOLT-4 leukemia; -26.7% (active) in the experiment on SR leukemia; -36.9% (active) with OVCAR-3 ovarian; -25.8% (active) with HS 578T breast; -27.9% (active) in the experiment on SW-620 colon. Also, the growth is -22.3% (active) in the experiment on KM12 colon and -39.7% (active) with MDA-MB-468 breast.
On to `C=CCN=C([Se])NC(=O)c1ccc2c(c1)OCO2`, for which the growth in the experiment with A549/ATCC NSCLC is 40.4%; with K-562 leukemia, 107%; in the experiment with MDA-MB-231 breast, 103%; in the experiment with SNB-75 CNS, 26%; in the experiment on PC-3 prostate, 40.1%; in the experiment with SK-MEL-28 melanoma, 111%. Moreover, the growth was 111% in the experiment on ACHN renal; 118% with CAKI-1 renal; 107% in the experiment on MOLT-4 leukemia; 93.1% in the experiment with SR leukemia; 112% with OVCAR-3 ovarian; 99.3% with HS 578T breast. Besides, the growth was 104% with BT-549 breast; 111% in the experiment with SW-620 colon; 92.4% in the experiment on HCC-2998 colon; 41.1% in the experiment with KM12 colon; 110% with MDA-MB-468 breast.
For `COc1ccc(OC)c(/C=C/C(=O)c2nc3ccccc3n2Cc2ccc(F)cc2)c1`, the growth in the experiment on NCI-H23 lung is -49.1% (active); in the experiment with K-562 leukemia it was 0.885% (active); in the experiment on ACHN renal, -48.2% (active); in the experiment with CAKI-1 renal it was 32.2%; in the experiment on MOLT-4 leukemia it was -6.12% (active); with SR leukemia, -8.46% (active). Also, the growth is -12% (active) in the experiment on OVCAR-3 ovarian, -20.9% (active) in the experiment on KM12 colon and -57.3% (active) in the experiment with MDA-MB-468 breast.
Regarding `COc1ccc(/C=C/C(=O)c2nc3ccccc3n2Cc2ccc(Br)cc2)cc1`, the growth was 61.9% in the experiment with NCI-H23 lung; 21.1% in the experiment on K-562 leukemia; 66.1% in the experiment on SNB-75 CNS; 52.4% with UO-31 renal; 68% with CAKI-1 renal; 20.7% in the experiment on MOLT-4 leukemia. For the same molecule, the growth with SR leukemia was 25.6%; in the experiment with HCC-2998 colon, 54.2%; in the experiment with KM12 colon, 61.5%; in the experiment with MDA-MB-468 breast, 16.9%.
Consider `O=C(/C=C/c1ccccc1)c1nc2ccccc2n1Cc1ccc(F)cc1`, for which the growth is -45.9% (active) in the experiment on NCI-H23 lung; -8.55% (active) with K-562 leukemia; 3.39% (active) in the experiment on SNB-75 CNS; -33.5% (active) in the experiment with PC-3 prostate; -26.4% (active) with SK-MEL-28 melanoma; -55% (active) in the experiment on ACHN renal. Moreover, the growth was -4.66% (active) with MOLT-4 leukemia, -16.4% (active) in the experiment with SR leukemia, -65% (active) with BT-549 breast and -90.3% (active) with MDA-MB-468 breast.
For the molecule `COc1cc(OC)c(/C=C/C(=O)c2nc3ccccc3n2Cc2ccc(F)cc2)c(OC)c1`, the growth in the experiment on NCI-H23 lung is 89%; in the experiment with K-562 leukemia, 81.9%; in the experiment on SNB-75 CNS it was 0.098% (active); in the experiment with PC-3 prostate, 71%; in the experiment with SK-MEL-28 melanoma, 92.8%; in the experiment with CAKI-1 renal it was 56.2%. Also, the growth with MOLT-4 leukemia is 44.7%; with SR leukemia, 74.3%; in the experiment on MDA-MB-468 breast, 80.1%.
